Test results: PubChem BioAssay (NCATS)
Inconclusive results are not listed. A number with no mark means an inactive call. Activity calls are given as the source filed them. The call rests on the fitted dose curve; in most records, active means well fitted curve in the direction sought with a large enough effect; inconclusive means small, poorly fitted or top-dose-only effect, or another doubt; inactive means no such curve, though single readings can be large; an effect the other way counts as inactive or inconclusive.

Columns and labels:
[1] = BET inhibitor-based combinations targeting novel dependencies in MECOM-rearranged (r) AML: SET-2 cell line (AID 2202231); details: SET-2 AML cells viability, CellTiter-Glo luminescence, 48 h; viability: stronger effect = lower value, concentration not given here; further: nearly all actives have a fitted effect of over 35% in size;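 on viability: plate controls were DMSO treated cells for no effect and wells without cells for full effect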
In short: (§1)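 Each compound was tested at eleven concentrations on cells seeded at 500/well. After two days' incubation, ATP-based luminescence reported viability; responses relative to DMSO and blank wells yielded AUC and cell-line-centred Z-AUC.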

[2] = BET inhibitor-based combinations targeting novel dependencies in MECOM-rearranged (r) AML: OCI-AML3 cell line (AID 2202232); details: Potency: OCI-AML3 viability; further: nearly all actives have a fitted effect of over 35% in size
In short: as §1

[3] = BET inhibitor-based combinations targeting novel dependencies in MECOM-rearranged (r) AML: UCSD-AML1 cell line (AID 2202235); further: nearly all actives have a fitted effect of over 40% in size
In short: (§2)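 First, 500 cells per well were seeded; next, drugs were pinned as 11-point doses; then plates sat 48 hr in the incubator; finally CellTiter-Glo was added and luminescence read, with AUC and Z-AUC computed.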

[4] = BET inhibitor-based combinations targeting novel dependencies in MECOM-rearranged (r) AML: HNT-34 cell line (AID 2202234); further: nearly all actives have a fitted effect of over 35% in size
In short: as §2

[5] = BET inhibitor-based combinations targeting novel dependencies in MECOM-rearranged (r) AML: AML-191 cell line (AID 2202236; further: nearly all actives have a fitted effect of over 35% in size)
In short: as §1

[6] = BET inhibitor-based combinations targeting novel dependencies in MECOM-rearranged (r) AML: AML-194 cell line (AID 2202237; further: nearly all actives have a fitted effect of over 40% in size)
In short: as §1

[7] = BET inhibitor-based combinations targeting novel dependencies in MECOM-rearranged (r) AML: MV-4-11 cell line (AID 2202233); further: nearly all actives have a fitted effect of over 45% in size
In short: as §2
Potency means the concentration at half of the fitted maximal effect.

CN1CCN(CCCNc2ncc(Cl)c(-c3cc4c(C(=O)NC5CC5)cccc4s3)n2)CC1
viability [1]: 80.2%
Potency [2]: inactive
Potency [3]: inactive

COc1cc(-c2cn(C)c(=O)c3cnccc23)cc(OC)c1CN(C)C
viability [1]: 106%
Potency [2]: 4.68 µM (active)
Potency [4]: inactive
Potency [3]: inactive
Potency [5]: inactive
Potency [6]: inactive

CC(C)(C)NC(=O)c1cncn1C1CCN(c2ccc(-c3nnc(C(F)(F)F)o3)cn2)CC1
Potency [1]: 16.6 µM (active)
Potency [2]: 1.05 µM (active)
Potency [4]: 4.68 µM (active)
Potency [5]: 13.2 µM (active)

CCCS(=O)(=O)c1nc(NC2CC2)cc(-c2ccc3c(ccn3C3CC(C)(C)NC(C)(C)C3)c2)n1
Potency [1]: 2.21 µM (active)
Potency [2]: 2.78 µM (active)
Potency [4]: 3.12 µM (active)
Potency [5]: 3.12 µM (active)

Nc1nccc2c1ncn2[C@@H]1C=C(CO)[C@@H](O)[C@H]1O
Potency [1]: 0.525 µM (active)
Potency [7]: 0.166 µM (active)
Potency [4]: 0.833 µM (active)

COc1cc2c(NC3CCN(C4CCCCC4)CC3)nc(N3CCCN(C(C)C)CC3)nc2cc1OCCCN1CCCCC1
viability [1]: 109%
Potency [7]: 7.42 µM (active)

C=C1/C(=C\C=C2/CCC[C@]3(C)[C@@H]([C@H](C)CCCC(C)(C)O)CC[C@@H]23)C[C@@H](O)C[C@@H]1O
viability [1]: 99.5%
Potency [2]: 20.9 µM (active)
Potency [6]: 23.5 µM (active)

Nc1nc(N)c2nc(-c3cccc(Cl)c3)c(N)nc2n1
Potency [1]: 0.372 µM (active)
Potency [2]: 2.95 µM (active)
Potency [5]: 5.25 µM (active)

CO[C@H]1C(=O)[C@]2(C)[C@@H](OC)C[C@H]3OC[C@@]3(OC(C)=O)[C@H]2[C@H](OC(=O)c2ccccc2)[C@]2(O)C[C@H](OC(=O)[C@H](O)[C@@H](NC(=O)OC(C)(C)C)c3ccccc3)C(C)=C1C2(C)C
Potency [1]: 0.0037 µM (active)
Potency [2]: 0.0026 µM (active)
Potency [3]: 0.0023 µM (active)
Potency [6]: 0.0042 µM (active)

O=c1oc2cc(O)ccc2s1
viability [1]: 106%
Potency [7]: inactive
Potency [4]: inactive
Potency [3]: inactive
Potency [5]: inactive
Potency [6]: inactive

CC[C@H](Nc1ncnc2nc[nH]c12)c1oc2ccccc2c(=O)c1-c1cccc(F)c1
viability [1]: 93.4%
Potency [7]: 6.61 µM (active)

C=CC(=O)N1CC/C(=C\c2ccc(F)c([N+](=O)[O-])c2)C(=O)/C(=C/c2ccc(F)c([N+](=O)[O-])c2)C1
Potency [1]: 0.148 µM (active)
Potency [7]: 0.059 µM (active)
Potency [4]: 0.186 µM (active)
Potency [3]: 0.166 µM (active)
Potency [5]: 0.209 µM (active)
Potency [6]: 0.372 µM (active)

Cc1[nH]nc2ncc(C(=O)N3CCC[C@H]3c3ccc(Cl)cc3)cc12
viability [1]: 105%
Potency [2]: inactive
Potency [3]: inactive
Potency [5]: inactive
Potency [6]: inactive

CCOc1cc(/C=C2/C(=O)N(c3ccccc3)N=C2C)cc(Cl)c1OCC(=O)OC
viability [1]: 103%
Potency [7]: 20.9 µM (active)
Potency [4]: inactive
Potency [3]: inactive
Potency [5]: inactive

CNCCN(C)Cc1cn[nH]c1-c1ccc(OC2CC(OCCC3CCOCC3)C2)cc1 (stereo not given)
viability [1]: 95.3%
Potency [7]: 20.9 µM (active)
Potency [4]: 18.6 µM (active)

C=C1C(=CC=C2CCC[C@]3(C)[C@@H]([C@H](C)C=C[C@H](C)C(C)C)CC[C@@H]23)C[C@@H](O)C[C@@H]1O
Potency [1]: 23.5 µM (active)
Potency [7]: 16.6 µM (active)
Potency [4]: 18.6 µM (active)
Potency [3]: inactive
Potency [5]: 23.5 µM (active)

CC[C@H]1OC(=O)[C@H](C)C(=O)[C@H](C)[C@@H](O[C@H]2O[C@H](C)C[C@H](N(C)C)[C@H]2O)[C@](C)(OC)C[C@@H](C)C(=O)[C@H](C)[C@H]2N(CCCCn3cnc(-c4cccnc4)c3)C(=O)O[C@]12C
viability [1]: 101%
Potency [2]: inactive
Potency [3]: inactive
Potency [5]: inactive
Potency [6]: inactive

C[C@@H](C(=O)Nc1ccc(Cl)cc1)C1CCC(c2ccnc3ccc(F)cc23)CC1 (stereo not given in full)
Potency [1]: 16.6 µM (active)
Potency [2]: inactive
Potency [3]: inactive
Potency [6]: inactive

CC(C)(c1ccc(OCC(O)CO)cc1)c1ccc(OCC(O)CCl)cc1 (stereo not given)
viability [1]: 60%
Potency [2]: inactive
Potency [3]: inactive
Potency [5]: inactive
Potency [6]: inactive

CC1(N)CCN(c2cccnc2NC(=O)c2nc(-c3ncccc3C(F)(F)F)cnc2N)CC1
viability [1]: 101%
Potency [7]: 7.42 µM (active)
Potency [4]: 18.6 µM (active)

Cn1cc(-c2nc(N[C@@H]3CCCC[C@@H]3N)c(F)c3c2C(=O)NC3)cn1
viability [1]: 112%
Potency [7]: 0.148 µM (active)
Potency [4]: 2.35 µM (active)

COC(=O)[C@H](CCCN=C(N)N)NS(=O)(=O)c1ccc(C)cc1
viability [1]: 112%
Potency [7]: inactive
Potency [4]: inactive
Potency [3]: inactive
Potency [5]: inactive
Potency [6]: inactive

c1ccc2c(-c3cnn4cc(-c5ccc(OCCN6CCOCC6)cc5)cnc34)ccnc2c1
Potency [1]: 12.9 µM (active)
Potency [7]: 4.56 µM (active)
Potency [4]: 8.11 µM (active)

C=C1[C@H](OC(=O)/C=C(\C)CC)C[C@@H](C(C)C)[C@@H]2[C@H]([C@@H](C)OC(C)=O)C(=O)C[C@@H]12
Potency [1]: 16.6 µM (active)
Potency [7]: 18.6 µM (active)

CC1(C)SCCN(S(=O)(=O)c2ccc(OCC#CCO)cc2)[C@H]1C(=O)NO
viability [1]: 96.5%
Potency [2]: inactive
Potency [5]: inactive

CCCCCCCCCCCC1=C(O)C(=O)C=C(O)C1=O
viability [1]: 115%
Potency [7]: 13.2 µM (active)

O=C(c1ccc(Nc2nc(C3CC3)cn3c(-c4cn[nH]c4)cnc23)c(F)c1)N1CCOCC1
viability [1]: 57.2%
Potency [7]: 1.18 µM (active)
Potency [4]: 5.25 µM (active)

Nc1ncnc2nc(-c3ccc(N4CCOCC4)nc3)cc(-c3cccc(Br)c3)c12
viability [1]: 91.6%
Potency [7]: 8.33 µM (active)

C[C@@H](Nc1cc(F)cc(F)c1)c1cc(C(=O)N(C)C)cc2c(=O)cc(N3CCOCC3)oc12
viability [1]: 109%
Potency [2]: 5.9 µM (active)
Potency [5]: 23.5 µM (active)

CO[C@@]12[C@H](COC(N)=O)C3=C(C(=O)C(C)=C(N)C3=O)N1C[C@@H]1N[C@@H]12
viability [1]: 95%
Potency [2]: inactive
Potency [5]: inactive
Potency [6]: inactive

N#Cc1ccc(N(Cc2ccc(Br)cc2)n2cnnc2)cc1
viability [1]: 93.5%
Potency [7]: 20.9 µM (active)
Potency [4]: 16.6 µM (active)
Potency [3]: inactive
Potency [5]: inactive
Potency [6]: inactive

CN(C(=O)c1c(O)c2ccccc2n(C)c1=O)c1ccccc1
viability [1]: 76.1%
Potency [7]: inactive
Potency [4]: inactive
Potency [3]: inactive
Potency [5]: inactive
Potency [6]: inactive

O=C(NO)c1ccc(C2=Nc3ccccc3Oc3ccccc32)cc1
Potency [1]: 2.95 µM (active)
Potency [7]: 1.86 µM (active)
Potency [4]: 3.72 µM (active)
Potency [3]: 4.17 µM (active)
Potency [5]: 3.32 µM (active)
Potency [6]: 4.68 µM (active)
